From PubChem
FBPA Giardia inh: blocks Giardia fructose-bisphosphate aldolase activity; Potency, µM (doses to about 59.6 µM), without a hit: at the highest dose activity, negative = inhibition, actives largely listed as inhibitors; purified Giardia FBPA; A8B2U2; actives 0.71% (n = 290,000); further: potency means the concentration at half of the fitted maximal effect; on the % scale 0 is the no-effect control and ±100 the full control effect; nearly all actives have a fitted effect of over 55% in size
Target sequence (A8B2U2 whole entry, looked up): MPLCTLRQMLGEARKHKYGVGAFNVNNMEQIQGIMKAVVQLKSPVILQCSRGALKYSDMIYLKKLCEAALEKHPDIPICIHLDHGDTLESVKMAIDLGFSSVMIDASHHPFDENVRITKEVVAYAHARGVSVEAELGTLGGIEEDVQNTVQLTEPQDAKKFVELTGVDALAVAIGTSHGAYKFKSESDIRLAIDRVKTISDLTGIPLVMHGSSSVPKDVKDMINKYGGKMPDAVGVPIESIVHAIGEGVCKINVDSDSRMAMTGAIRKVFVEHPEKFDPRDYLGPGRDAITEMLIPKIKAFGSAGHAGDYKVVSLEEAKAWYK
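Giardia FBPA (40 nM reagent) was preincubated 10 min at RT with compound (up to 57.5 uM final), then substrate plus GAPDH/TPI/NAD/arsenate coupling system with diaphorase/resazurin was added; resorufin fluorescence (525/598 nm) was read after 20 min.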
Shiga inhibitor: Shiga toxin inhibition; AID 2315; Vero cells, Shiga toxin protein synthesis inhibition reporter; actives 9.2% (n = 290,000); inhibition, % at 38.7 µM; in the data active means inhibition mostly above about 28%, no sharp cut-off; inactive means mostly below about 43%; further: 0% is about no effect
CHX counter: counter-screen for Shiga toxin inhibitors: cycloheximide protein synthesis inhibition; cell reporter, cycloheximide protein synthesis inhibition counterscreen; max response, %; actives 12% (n = 300,000); AID 2314; in the data active means max response mostly above about 13%, no sharp cut-off; inactive means mostly below about 14%; further: read at 38.3 µM for the half of the compounds with a filed dose; 0% is about no effect
LmPK inh: blocks Leishmania mexicana pyruvate kinase activity; purified LmPK, Kinase-Glo ATP luminescence, 1 h; Q27686; Potency, µM (top dose mostly 57.5 µM), inactives show at the highest dose activity change, negative = inhibition, most hits filed as inhibitors; AID 1721; actives 0.37% (n = 290,000); further: potency means the concentration at half of the fitted maximal effect; on the % scale 0 is the no-effect control and ±100 the full control effect
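In 50 mM imidazole pH 7.2 with 7 mM MgCl2, LmPK (0.1 nM) turned over PEP (0.5 mM) and ADP (0.1 mM) for 1 h at room temperature. Luciferase read-out of ATP.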
Tb PYK inh: blocks Trypanosoma brucei pyruvate kinase | Q57TT1 | TbPYK enzyme, Kinase-Glo Plus ATP luminescence, 45 min | Potency, µM (doses to about 76.8 µM), for the others: top-dose activity, negative = inhibition, most hits filed as inhibitors | actives 0.12% (n = 410,000) | AID 624173; further: potency means the concentration at half of the fitted maximal effect; on the % scale 0 is the no-effect control and ±100 the full control effect; nearly all actives have a fitted effect of over 50% in size
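Enzyme and substrate buffer are dispensed first and compound is pin-transferred. ADP at 130 uM final then starts the reaction, which runs 45 min at room temperature. Detection reagent is added for 10 min before luminescence is imaged.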
RE007 growth inh: less growth of the S. pombe RE007 Vpr strain; AID 651644; S. pombe RE007 Vpr strain, BacTiter-Glo ATP luminescence, 24 h; actives 0.21% (n = 360,000); Potency, µM (highest dose often 92.2 µM), inactives show at the top dose activity change, negative = less growth, hits mostly inhibitors; active means well fitted falling curve with a large enough effect; inconclusive means small, poorly fitted or top-dose-only effect; inactive means no such curve, though single readings can be large or run the other way; further: potency means the concentration at half of the fitted maximal effect; on the % scale 0 is the no-effect control and ±100 the full control effect; nearly all actives have a fitted effect of over 50% in size
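Fission yeast RE007 carrying one integrated HIV-1 vpr copy, seeded at OD 0.01 in PMG+AL medium with 23 nL pinned compound. Grown 24 h at 30 degrees; viability read by BacTiter-Glo luminescence after 5 min.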
* hit, by the source's call; ? = inconclusive; / = not tested or not shown; ! = not active in a repeat; [ ] = dose if it differs, or a comment. This is one part of a sample in which hits are shown more often than they occur. Unless noted, the call rests on the fitted dose curve; in most records, active means well fitted curve in the direction sought with a large enough effect; inconclusive means small, poorly fitted or top-dose-only effect, or another doubt; inactive means no such curve, though single readings can be large; an effect the other way counts as inactive or inconclusive.

SMILES | FBPA Giardia inh | Shiga inhibitor | CHX counter | LmPK inh | Tb PYK inh | RE007 growth inh
COc1ccccc1C(=O)Nc1cccc(OCc2cc(=O)n3c4c(sc3n2)CCCC4)c1 | / | / | / | / | 0% | /
CC(=O)Nc1cnc2ccccc2n1 | -2% | -4 | 2 | 0% | -1% | -11%
Cc1ccc(-c2cc(C(=O)Nc3cnn(C(C)C)c3)no2)cc1 | 2% | -2 | 22* | -2% | 0% | 9%
O=C(CSc1ccccn1)Nc1ccc2c(c1)C(=O)c1ccccc1C2=O | -9% | 20 | 43* | 0% | -10% | /
O=C(Oc1ccccc1/C=C\C(=O)c1cc2ccccc2o1)c1cccc(F)c1 | -6% | 41* | 37* | -6% | -1% | -6%
COCCNC(=O)CN1C(=O)c2cccnc2Oc2ccc(Cl)cc21 | / | / | / | / | 0%[15.4 µM] | /
CC(C)CCNC(=O)c1ccc2c(c1)ncn2C1CCCCC1 | 0% | 42* | 19 | 0% | -19% | 21%
CCOc1ccc(-c2nnc(SCC(=O)Nc3cccc(C#N)c3)o2)cc1 | / | / | / | / | 1% | /
Cc1ccc(NC(=O)c2cnc(SCC(=O)N3CCCc4ccccc43)n(C)c2=O)cc1C | / | / | / | / | 3% | /
CN1CCN(c2ccc(NC(=O)c3ccc(Cl)cc3Cl)cc2)CC1 | 6% | / | 15* | 6% | 5% | 14%
CNC(=O)c1cc(C(=O)c2ccc(Cl)cc2)c[nH]1 | 3% | 56* | 24* | -3% | -4% | 2%
CCOC(=O)c1cc(-c2ccco2)nn1-c1ccc(C)cc1 | -2% | 8 | 8 | 3% | -2% | 9%
Cc1ccc(/C=C2\SC(=S)N(CCC(=O)NNS(=O)(=O)c3ccc(C)cc3)C2=O)cc1 | -2% | 13 | 25* | 5% | -8% | -5%
O=C(Nc1cccc(-c2cn3c(n2)SCC3)c1)c1ccc(Br)o1 | -3% | 29 | 17 | 5% | 2% | 14%
CCCc1cc(=O)[nH]c(N/N=C/C=C\c2ccccc2)n1 | -1% | -4 | -2 | 5% | 2% | -11%
COc1ccc(Cl)cc1NC(=O)c1cnccn1 | 4% | 20 | 13* | -4% | 3% | 1%
Cc1ccc(C(=O)Nc2cc3c(oc2=O)CCCC3=O)cc1 | 2% | 75* | 45* | -3% | 0% | -1%
C/C=C(\C)c1nnc(NC(=O)OCC)s1 | 5% | 42* | 15* | -6% | -8% | -4%
O=C(/C=C/Nc1ccc(S(=O)(=O)Nc2ncccn2)cc1)c1ccc(Cl)c(Cl)c1 | -2% | 15 | -1 | -5% | 2% | 5%
Cc1ccc(NC(=O)CSc2nnc(NC(=O)CN3CCOCC3)s2)cc1 | 18% | -6 | -4 | 4% | -10% | -5%
Cc1ccc(O)c(/C=N/NC(=O)c2[nH]ncc2Br)c1 | ? | 59* | 34* | ? | -11% | 78%
Cc1cccc(N(C)C(=O)c2cnn(-c3ccccc3)c2C)c1 | 8% | 40* | 24* | -7% | 3% | -4%
O=C(CSc1ncn[nH]1)c1ccc(OC(F)F)cc1 | -13% | 21 | 14* | 2% | -6% | 4%
CC(=O)N(c1ccc(Cl)cc1)c1cn(C(C)=O)c2ccccc12 | 3% | 5 | -7 | 4% | -2% | 6%
CSc1nnc(-c2ccc(Br)s2)n1C | 17% | 69* | 47* | -1% | 2% | -5%
SMILES | FBPA Giardia inh | Shiga inhibitor | CHX counter | LmPK inh | Tb PYK inh | RE007 growth inh
O=C(NCc1ccc2c(c1)OCO2)c1cccs1 | -2% | -5 | -5 | 1% | -10% | -9%
NCC[C@H](NC(=O)[C@@H](N)CCCN=C(N)N[N+](=O)[O-])C(N)=O | -3% | -2 | 11 | / | / | /
Cc1ccc(C)c(NC(=O)c2nc(S(=O)(=O)Cc3ccc(F)cc3)ncc2Cl)c1 | / | / | / | / | 1% | /
O=C(CSc1ccccn1)Nc1nc2ccc(Br)cc2s1 | 4% | 38 | 25* | 3% | -1% | -14%
COc1cccc(CNC(=O)Cn2c(=O)ccc3cc(S(=O)(=O)N4CCCC4)ccc32)c1 | / | / | / | / | -3% | /
COc1ccc(NC(=O)[C@H]2O[C@@H]3OC(C)(C)O[C@@H]3[C@H]3OC(C)(C)O[C@H]32)c(OC)c1 | / | / | / | / | -10% | /
